Records with an inconclusive call do not appear. Values without a mark were called inactive. Activity calls are given as the source filed them. Calls come from the whole dose curve; as a rule, active = well fitted activation curve with a large enough effect; inconclusive = small, poorly fitted or top-dose-only effect; inactive = no such curve, though single readings can be large or run the other way. Square brackets hold non-standard residues; d marks the D form. Peptide text beside a SMILES is read from it. Hyp = O=C(O)[CH]1C[CH](O)CN1; Phe(ol) = N[CH](CO)Cc1ccccc1; Iva = CC[C](C)(N)C(=O)O; Aib = CC(C)(N)C(=O)O
Potency is the fitted concentration of half-maximal effect.

Sequence of Cellular tumor antigen p53 (Homo sapiens) (P04637 whole entry, looked up): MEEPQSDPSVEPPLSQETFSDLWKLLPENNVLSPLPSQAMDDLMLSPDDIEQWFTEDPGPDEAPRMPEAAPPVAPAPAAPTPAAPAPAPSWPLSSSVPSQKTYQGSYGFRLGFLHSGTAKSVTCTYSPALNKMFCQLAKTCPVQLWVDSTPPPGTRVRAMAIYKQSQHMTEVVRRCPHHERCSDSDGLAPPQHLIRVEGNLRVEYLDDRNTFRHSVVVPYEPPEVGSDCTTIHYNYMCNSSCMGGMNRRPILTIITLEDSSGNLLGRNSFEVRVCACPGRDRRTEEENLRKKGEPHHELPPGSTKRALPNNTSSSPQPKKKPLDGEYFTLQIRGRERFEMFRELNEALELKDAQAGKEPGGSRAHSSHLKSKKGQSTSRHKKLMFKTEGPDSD

This assay addresses Cellular tumor antigen p53 (Homo sapiens) (UniProt P04637). The assay can be described thus: Primary qHTS for small molecule compounds that upregulate eGFP-tagged delta133p53alpha (in N-terminal) cells. (AID 2060322).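 For activation: series mostly up to about 56 µM; 0% = DMSO vehicle and 100% = reference activator.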 Note: nearly all actives have a fitted effect of over 75% in size. The conditions noted are these: NCI-H358 eGFP-delta133p53alpha fluorescence, 24 h; activation: active compounds read high. Put shortly: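 NCI-H358 cells pre-induced 24 h with 10 ng/ml doxycycline for eGFP-delta133p53alpha, plated dox-free and exposed 24 h at 37C to titrated compounds. Fixed, Hoechst-stained; gated GFP peak intensity by laser scanning cytometry, normalized to DMSO (0%) and 57.5 uM 5-azacytidine (100%).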
(In general: In qHTS, concentration-response curves come from the screen itself.)
Take `COc1cc(O)cc(C)c1C(=O)O[C@@H]1[C@H](O)[C@@H](CO)O[C@H]1n1ccc(=O)[nH]c1=O`: the activation was 11.5%.
Still for that read-out and setting: for `C=CC(C)(O)CC/C=C(\C)C(=O)O[C@@H]1[C@@H](O)[C@H](OC(C)(C=C)CC/C=C(\C)C(=O)O[C@@H]2O[C@H](CO)[C@@H](O)[C@H](O)[C@H]2O)O[C@H](CO)[C@H]1OC(=O)/C(C)=C/CCC(C)(O)C=C` (stereo not given in full) the value was -19.8%.
Same read-out and setting: for `CCC(C)(NC(=O)C(CCC(N)=O)NC(=O)C1CC(O)CN1C(=O)C(C)(C)NC(=O)C(C)(C)NC(=O)C(CC(C)C)NC(=O)CNC(=O)C(NC(=O)C(C)(C)NC(=O)C(C)(C)NC(=O)C(C)(C)NC(=O)C(Cc1ccccc1)NC(C)=O)C(C)C)C(=O)N1CC(O)CC1C(=O)NC(C)(C)C(=O)NC(CO)Cc1ccccc1` (stereo not given) (Ac-F[Aib][Aib][Aib]VGL[Aib][Aib][Hyp]Q[Iva][Hyp][Aib][Phe(ol)]; configuration not given here) the value was 23.7%.
The same measure, in the same setting: for `O=C(N/N=C/c1ccc(O)c(O)c1)c1cc2ccccc2cc1O` the value was 4.33%; for `COC(=O)C1C(O)CCC2CN3CCc4c([nH]c5ccccc45)C3CC21` (stereo not given), 23.2%; for `C[C@@H]1O[C@@H](O[C@H]2[C@H](O[C@H]3[C@H](O[C@H]4CC[C@@]5(CO)C(CC[C@]6(C)C5CC=C5C7CC(C)(C)C[C@@H](O)[C@]7(C)CC[C@]56C)C4(C)C)O[C@H](C(=O)O)[C@@H](O)[C@@H]3O)OC[C@@H](O)[C@@H]2O)[C@H](O)[C@H](O)[C@H]1O` (stereo not given in full), -15.3%.
For the molecule `COc1c2c(c(C)c3c1C(=O)OC3)OC1(C)CC(O)C34OC(O)(CCC3(C)C1C2)OC4(C)C` (stereo not given), the activation was -6.87%.
Same read-out and setting: for `O=C(Nc1ccccc1C(=O)Nc1ccc(CCO)cc1)c1ccc([N+](=O)[O-])cc1` the value was -29.5%.
On the same count and under the same terms, then `CCNc1nc(Nc2cc(F)c(C(=O)N3CCOCC3)cc2OC)ncc1C(F)(F)F`, with 10.7%; and `Fc1ccc(N2CCCCC2)c(NC(=S)c2ccncc2)c1`, with -8.04%; and `CCCC(CCC)C(=O)NCc1ccc2c(cnn2-c2ccccc2OC)c1`, with -5.25%.
Still for that read-out and setting: for `O=C1NC(Cc2ccccc2)C(=O)N2CCCC12` (stereo not given) the value was -16.8%.
Consider `CC(C)c1ccc2c(c1)[C@H](O)CC1[C@@](C)(C(=O)O)CCC[C@]21C` (stereo not given in full), for which the activation was -4.46%.
Same read-out and setting: for `CC(C)CC(=O)OC[C@H]1O[C@@](COC(=O)CC(C)C)(O[C@H]2O[C@H](CO)[C@@H](O)[C@H](O)[C@H]2O)[C@@H](OC(=O)CC(C)C)[C@@H]1OC(=O)CC(C)C` the value was -0.763%.
Same read-out and setting: then `C=C(C)C(C)C1OC23CC4(CO2)C(CCC2C5(C)CCC(OC6OCC(O)C(OC7OC(CO)C(O)C(OC8OCC(O)C(O)C8O)C7O)C6OC6OC(CO)C(O)C6O)C(C)(C)C5CCC24C)C3C(C)(O)C1OC(C)=O` (stereo not given), with -19.8%; and `Nc1nc(-n2cc(C(=O)O)c(=O)c3cc(F)c(N4CC(O)C4)c(Cl)c32)c(F)cc1F`, with 13%; and `Nc1c(S(=O)(=O)c2ccccc2)c2nc3ccccc3nc2n1-c1ccc(F)cc1`, with -10.3%.
The same measure, in the same setting: for `COc1cccc(C)c1C(=O)O[C@@H]1C[C@H](O[C@H]2[C@H](O)C[C@H](O[C@@H]3CCC[C@H]4[C@H]3C=C[C@@H]3CCCC/C=C/[C@H]5C=C(C(=O)O)[C@@H](C)C[C@@]56OC(=O)C(=C6O)OC(=O)[C@@]34C)O[C@@H]2C)O[C@H](C)[C@H]1O` the value was -5.34%; for `Cc1nc(NC(=O)N2CCC[C@H]2C(N)=O)sc1-c1ccnc(C(C)(C)C(F)(F)F)c1`, -25%.
For the molecule `CCC[C@@H]1O[C@@H]2C[C@H]3[C@@H]4CCC5=CC(=O)C=C[C@]5(C)[C@H]4[C@@H](O)C[C@]3(C)[C@]2(C(=O)CO)O1`, the activation is 6.33%.
Still for that read-out and setting: then `CC(=O)C12OC(C)(C)OC1CC1C3CCC4=CC(=O)C=CC4(C)C3(F)C(O)CC12C` (stereo not given), with -9.67%.
Same read-out and setting: for `CC1(C)CC[C@]2(C(=O)O[C@@H]3O[C@H](CO)[C@@H](O)[C@H](O)[C@H]3O)CC[C@]3(C)C(=CCC4[C@@]5(C)CC[C@H](O[C@@H]6O[C@H](C(=O)O)[C@@H](O)[C@H](O)[C@H]6O)C(C)(C)C5CC[C@]43C)C2C1` (stereo not given in full) the value was -0.893%; for `C=C(C)C1CC[C@]2(C(=O)O)CC[C@]3(C(=O)O)[C@H](CCC4[C@@]5(C)CC[C@H](O)C(C)(C)C5CC[C@]43C)C12` (stereo not given in full), -12.5%; for `C=C1CCC[C@]2(C)CC[C@@](O)(C(=C)C(=O)O)C[C@@H]12`, 24.1%.
On the same count and under the same terms, then `CC(C)c1ccc2c(c1)C(=O)CC1C(C)(C(=O)O)CCCC21C` (stereo not given), with 3.57%; and `CC(=O)N[C@@H](CCCCN)C(=O)N(C)[C@@H](CC(C)C)C(=O)N[C@H](C(=O)N(C)[C@@H](Cc1ccccc1)C(=O)N[C@H](Cc1ccccc1)C(N)=O)C(C)C`, with 7.67%.
Turning to `Cn1cc(-c2ccc3nnc(Sc4ccc5nn(C)cc5c4)n3n2)cn1`, the activation was -4.46%.
The same measure, in the same setting: then `O=C(OCC12OC1C=CC(OC(=O)c1ccccc1)C2O)c1ccccc1` (stereo not given), with 10.7%.
Still for that read-out and setting: for `CCCCC1CCC(c2nc(-c3ccncc3)no2)CC1` (stereo not given) the value was -6.68%.
With `CC(=O)O[C@@H]1CC[C@@]2(C)[C@H](CC[C@@H]3[C@@H]2C[C@H](OC(C)=O)[C@]2(C)[C@@H](C(C)=O)CC[C@@H]32)C1`, the activation is 5%.
Still for that read-out and setting: for `C/C=C/C=C/C=C/C(=O)N(C)C(C(=O)NC(C)C(=O)N1CCCC1C(N)=O)C(C)C` (stereo not given) the value was 17.6%.
As to `C=C1C(=O)O[C@@H]2/C=C(\C)CC/C=C(\C)CC[C@@H]12`, the Potency was 21.3 µM (active).
As for `COc1cc(C(O)C(CO)Oc2ccc(CCCO[C@@H]3O[C@@H](C)[C@H](O)[C@@H](O)[C@H]3O)cc2OC)ccc1O` (stereo not given in full), the activation was -13.4%.
Still for that read-out and setting: then `CC1(C)CC[C@]2(C(=O)O)[C@H](O)C[C@]3(C)C(=CCC4[C@@]5(C)CC[C@H](O[C@@H]6O[C@H](CO[C@@H]7OC[C@H](O)[C@H](O)[C@H]7O[C@@H]7OC[C@@H](O)[C@H](O)[C@H]7O)[C@@H](O)[C@H](O)[C@H]6O[C@@H]6O[C@H](CO)[C@@H](O)[C@H](O)[C@H]6O)C(C)(C)C5CC[C@]43C)[C@@H]2C1` (stereo not given in full), with -17.6%.
On the same count and under the same terms, for `CC1(C)CCC2(C(=O)OC3OC(CO)C(O)C(O)C3O)CCC3(C)C(=CCC4C5(C)CCC(OC6OC(C(=O)O)C(OC7OC(CO)C(O)C(O)C7O)C(OC7OC(CO)C(O)C(O)C7O)C6O)C(C)(C)C5CCC43C)C2C1` (stereo not given) the value was -5.34%.
Take `C=C1C(=O)OC2CC(C)C(CCC(C)=O)=CCC12` (stereo not given): the Potency was 16.9 µM (active).
With `Fc1ccc(-c2c3cccc(C(F)(F)F)c3nn2Cc2ccc(F)cc2Cl)cc1`, the activation was -8.11%.
On the same count and under the same terms, for `CC(=O)O[C@@H]1[C@@H](O)[C@H](C)O[C@@H](O[C@H]2[C@@H]3C=CO[C@@H](O[C@@H]4O[C@H](CO)[C@@H](O)[C@H](O)[C@H]4OC(C)=O)[C@@H]3[C@@]3(CO)O[C@@H]23)[C@@H]1OC(=O)/C=C/c1ccc(O)cc1` the value was -17.6%.
Regarding `C=C1C(O)CC2C(C(=O)O)=COC(O[C@@H]3O[C@H](COC(=O)c4ccc(O)cc4)[C@@H](O)[C@H](O)[C@H]3O)C12` (stereo not given in full), the activation was -6.11%.
Still for that read-out and setting: then `C=C[C@@]12COC(=O)C(=C)[C@@H]1[C@@H](O)[C@H](C(=C)C(=O)OC)[C@@H](O)C2`, with -7.63%.

Source of the values: PubChem BioAssay (NCATS).
